Data reported in the supplement of paper PMC6853941.
Unmarked numbers belong to inactive results.

System: MCF10A
Assay: perturbation Mahalanobis distance of morphological profile vs DMSO controls (Mahalanobis distance (SD units)); higher = stronger morphological change, active = 7 or more
Details: 72 h
Protocol: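 MCF10A cells were seeded onto drugs dispensed acoustically into 384-well plates, using one dose per drug chosen from its human peak plasma concentration, and incubated for 72 h at 37 °C. Cells were stained for DNA, tubulin and mitochondria and imaged; 78 CellProfiler features were extracted, plate-normalised and compared with DMSO wells.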

[1] = screen batch: Batch1_Mahalanobis_Distance
[2] = screen batch: Batch2_Mahalanobis_Distance

Structure (SMILES) | perturbation Mahalanobis distance [1] | perturbation Mahalanobis distance [2]
CCN(CCO)CCCC(C)Nc1ccnc2cc(Cl)ccc12 (configuration not stated) [Hydroxychloroquine] (1.5 µM) | 3.38 | 2.9
O=NN(CCCl)C(=O)NCCCl [Carmustine] (0.2 µM) | 2.08 | 2.55
C[C@@](N)(Cc1ccc(O)c(O)c1)C(=O)O [Methyldopa] (118.4 µM) | 3.81 | 3.85
Nc1nc(N)c2nc(-c3ccccc3)c(N)nc2n1 [Triamterene] (2 µM) | 3.18 | 4.38
Nc1ncn([C@@H]2O[C@H](CO)[C@@H](O)[C@H]2O)c(=O)n1 [Azacitidine] (15.4 µM) | 14.8 (active) | 17.2 (active)
O=c1ncnc2[nH][nH]cc1-2 [Allopurinol] (139.6 µM) | 2.93 | 2.89
